Measurements from PubChem BioAssay AID1851 (National Center for Advancing Translational Sciences (NCATS), 2009).
About 5,100 (32%) of roughly 16,000 compounds were called active. Another 25% or so got no clear call; they are omitted. The call rests on the fitted dose curve; in most records, active means well fitted curve in the direction sought with a large enough effect; inconclusive means small, poorly fitted or top-dose-only effect, or effect the other way; inactive means no such curve, though single readings can be large or run the other way. Some of the results follow.

The compounds below were run against Cytochrome P450 3A4 (Homo sapiens) (UniProt P08684) (assay: Cytochrome panel assay with activity outcomes). Details: recombinant CYP, pro-luciferin dealkylation, luminescence, p450-cyp3a4; series mostly up to 57.1 µM.
On the % scale 0 is the no-effect control and ±100 the full control effect.

Cytochrome P450 3A4 (Homo sapiens), sequence (P08684 whole entry, looked up): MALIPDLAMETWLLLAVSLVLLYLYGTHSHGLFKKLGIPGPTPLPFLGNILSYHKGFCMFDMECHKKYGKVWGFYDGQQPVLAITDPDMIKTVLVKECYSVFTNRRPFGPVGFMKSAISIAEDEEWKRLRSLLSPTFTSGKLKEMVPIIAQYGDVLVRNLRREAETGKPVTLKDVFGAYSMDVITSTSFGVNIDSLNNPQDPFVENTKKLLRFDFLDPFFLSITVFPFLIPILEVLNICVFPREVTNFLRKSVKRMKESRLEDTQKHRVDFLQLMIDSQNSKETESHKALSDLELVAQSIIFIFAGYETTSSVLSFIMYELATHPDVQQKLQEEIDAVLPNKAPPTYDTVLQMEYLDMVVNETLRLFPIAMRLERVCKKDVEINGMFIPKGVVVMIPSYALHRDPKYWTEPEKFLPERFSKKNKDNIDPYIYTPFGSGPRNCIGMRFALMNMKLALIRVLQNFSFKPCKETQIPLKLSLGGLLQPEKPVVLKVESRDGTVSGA

How did the AC50 turn out when `Clc1ccccc1-c1cncnc1NCCc1cnc[nH]1` was run?
Its AC50 is 0.501 µM (active).

`C[C@@]12CC[C@H](O)C[C@@H]1CC[C@@H]1[C@@H]2CC[C@@]2(C)[C@@H](C3=CC(=O)OC3)[C@H](O)C[C@]12O` was tested. Which activity, negative = inhibition did it give?
Its activity, negative = inhibition is -21.4% [at 11.4 µM] (inactive).

Which activity, negative = inhibition does the source give for `O=C(Oc1ccc(S(=O)(=O)F)cc1F)c1ccccc1Cl` here?
The activity, negative = inhibition was -5.64% [at 11.4 µM] (inactive).

Which activity, negative = inhibition does the source give for `[N-]=[N+]=NCC(=O)c1c[nH]c(=O)[nH]c1=O` here?
Its activity, negative = inhibition is 17.4% [at 11.4 µM] (inactive).

For `CP(=O)(O)CCCN`, which activity, negative = inhibition is on record?
The activity, negative = inhibition was “inactive”.

Which activity, negative = inhibition does the source give for `COC(=O)C1(C)C=C2C(=C(C)C(=O)C2C)CN1` (stereo not given) here?
The activity, negative = inhibition was “inactive”.

Which activity, negative = inhibition does the source give for `CNCC/C=C\c1cccnc1` here?
The activity, negative = inhibition was “inactive”.

For `Cc1cc(C)nc(NC2=NCCS2)n1`, which activity, negative = inhibition is on record?
The activity, negative = inhibition was “inactive”.

Which activity, negative = inhibition does the source give for `CC(C)(C)NC[C@H](O)c1ccccc1Cl` here?
Its activity, negative = inhibition is “inactive”.

`O=C1N[C@@]2(CN3CCC2CC3)C(=O)N1CN(Cc1ccccc1)c1ccccc1` was tested. Which activity, negative = inhibition did it give?
The activity, negative = inhibition was 1.78% [at 11.4 µM] (inactive).

With `N[C@@H](CSC1c2ccccc2-c2ccccc21)C(=O)O` as the compound, how does the activity, negative = inhibition read?
Its activity, negative = inhibition is -17.3% [at 11.4 µM] (inactive).

`C[C@@]12CC[C@H](O)C[C@@H]1CC[C@H]1[C@H]2CC[C@@]2(C)[C@@H](C3=CC(=O)OC3)CC[C@]12O` was tested. Which AC50 did it give?
Its AC50 is 3.16 µM (active).

How did the activity, negative = inhibition turn out when `COC(=O)[C@@H]1c2cc3c(c(O)c2[C@@H](O)C[C@]1(C)O)C(=O)c1c(O)cc2c(c1C3=O)O[C@H]1O[C@@]2(C)[C@@H](O)[C@H](N(C)C)[C@H]1O` was run?
Its activity, negative = inhibition is -12% [at 11.4 µM] (inactive).

With `COc1ccc2c(c1O)-c1c(OC)c(OC)cc3c1[C@H](C2)N(C)CC3` as the compound, how does the activity, negative = inhibition read?
Its activity, negative = inhibition is “inactive”.

For `CC(O)(CS(=O)(=O)c1cccc(C(F)(F)F)c1)C(=O)Nc1cccc(C(F)(F)F)c1` (stereo not given), which AC50 is on record?
The AC50 was 1.41 µM (active).

With `O=C(O)C[O][Sb][O]CC(=O)O` as the compound, how does the activity, negative = inhibition read?
Its activity, negative = inhibition is -1.8% [at 11.4 µM] (inactive).

Which activity, negative = inhibition does the source give for `NCCCN1CCN(c2ccccc2)CC1` here?
Its activity, negative = inhibition is -17.3% [at 11.4 µM] (inactive).

`C[C@@H]1O[C@@H](O[C@H]2C[C@@H](O)[C@]3(CO)[C@@H]4[C@@H](O)C[C@]5(C)[C@H](C6=CC(=O)OC6)CC[C@@]5(O)[C@H]4CC[C@@]3(O)C2)[C@H](O)[C@H](O)[C@@H]1O` was tested. Which activity, negative = inhibition did it give?
Its activity, negative = inhibition is “inactive”.

How did the activity, negative = inhibition turn out when `CCCN1CCc2cc(O)cc3c2[C@H]1Cc1ccc(O)c(O)c1-3` was run?
Its activity, negative = inhibition is “inactive”.

Which activity, negative = inhibition does the source give for `O=C(Nc1ccc(F)cc1F)c1cccnc1Oc1cccc(C(F)(F)F)c1` here?
The activity, negative = inhibition was “inactive”.

Which AC50 does the source give for `c1cc(CN2CCCC3(CCNCC3)C2)ccn1` here?
Its AC50 is 15.8 µM (active).

Which AC50 does the source give for `CCCCN1C(=O)C(C2c3ccccc3C(=O)N2Cc2ccccc2)C(=O)NC1=S` (stereo not given) here?
Its AC50 is 2.51 µM (active).

With `COc1cc(C(=O)OC2C[C@H]3CC[C@@H](C2)N3C)ccc1O` (stereo not given in full) as the compound, how does the activity, negative = inhibition read?
The activity, negative = inhibition was -6.91% [at 25.6 µM] (inactive).

`C[C@@H]1[C@@H]2Cc3ccc(O)cc3[C@@]1(C)CCN2CC1CC1` was tested. Which activity, negative = inhibition did it give?
The activity, negative = inhibition was “inactive”.

How did the activity, negative = inhibition turn out when `CC(=O)N1CC[N+](C)(C)CC1` was run?
The activity, negative = inhibition was “inactive”.

Which activity, negative = inhibition does the source give for `Cc1ncc([N+](=O)[O-])n1CCN=[N+]=[N-]` here?
Its activity, negative = inhibition is -15.3% [at 11.4 µM] (inactive).

`CCCN(CCC)[C@@H]1CCc2c(OC)cccc2[C@@H]1C` was tested. Which activity, negative = inhibition did it give?
The activity, negative = inhibition was “inactive”.

Which AC50 does the source give for `CCCCCC[C@H]1C(=O)O[C@H](C)[C@H](NC(=O)c2cccc(NC=O)c2O)C(=O)O[C@@H](C)[C@H]1OC(=O)CC(C)C` here?
Its AC50 is 5.01 µM (active).

Which activity, negative = inhibition does the source give for `CO[C@H]1C=C2CCN(C)[C@@H]2[C@@H]2c3cc4c(cc3C(=O)O[C@H]21)OCO4` here?
Its activity, negative = inhibition is “inactive”.

Which activity, negative = inhibition does the source give for `O=C(O)CCCc1ccc(N(CCCl)CCCl)cc1` here?
The activity, negative = inhibition was “inactive”.

With `N[C@H](CP(=O)(O)O)C(=O)O` as the compound, how does the activity, negative = inhibition read?
Its activity, negative = inhibition is “inactive”.

For `C[N+]1(C)[C@@H]2CC[C@H]1CC(OC(=O)[C@@H](CO)c1ccccc1)C2` (stereo not given in full), which activity, negative = inhibition is on record?
Its activity, negative = inhibition is “inactive”.

How did the activity, negative = inhibition turn out when `O=C(O)c1ccccc1Nc1cccc(C(F)(F)F)c1` was run?
Its activity, negative = inhibition is “inactive”.

With `CC(C)c1c(CN(C)[C@@H](C)Cc2ccccc2)n(C)n(-c2ccccc2)c1=O` as the compound, how does the AC50 read?
The AC50 was 3.98 µM (active).

With `O=C(Nc1ccc(Cl)cc1C(=O)c1ccccc1Cl)c1ccco1` as the compound, how does the activity, negative = inhibition read?
The activity, negative = inhibition was “inactive”.

For `c1ccc2c(N3CCNCC3)cccc2c1`, which activity, negative = inhibition is on record?
The activity, negative = inhibition was “inactive”.

How did the activity, negative = inhibition turn out when `C[C@@]12CC[C@H](O[C@@H]3O[C@H](CO)[C@@H](O)[C@H](O)[C@@H]3O)C[C@@H]1CC[C@H]1[C@H]2CC[C@@]2(C)[C@@H](C3=CCOC3=O)CC[C@]12O` was run?
Its activity, negative = inhibition is 0.209% [at 11.4 µM] (inactive).

How did the AC50 turn out when `Cc1ccc2c(c1)N(CCC(=O)N1CCC3(CC1)OCCO3)C(=O)C(C)O2` (stereo not given) was run?
Its AC50 is 2 µM (active).

Which AC50 does the source give for `COCCCn1c(N)c(C(=O)Nc2sc3c(c2C(=O)OC)CCCC3)c2nc3ccccc3nc21` here?
Its AC50 is 15.8 µM (active).

How did the activity, negative = inhibition turn out when `C=C(C)[C@H]1CC[C@]2(CO)CC[C@]3(C)[C@@H](CC[C@H]4[C@@]5(C)CC[C@@H](O)C(C)(C)[C@@H]5CC[C@@]43C)[C@H]12` was run?
Its activity, negative = inhibition is “inactive”.

`CN(C)[C@@H]1C(=O)C(C(N)=O)=C(O)[C@]2(O)C(=O)C3=C(O)c4c(O)cccc4[C@@](C)(O)[C@H]3[C@H](O)[C@@H]12` was tested. Which activity, negative = inhibition did it give?
The activity, negative = inhibition was -9.86% [at 25.6 µM] (inactive).

`Cn1c(=O)c2[nH]cnc2n(C)c1=O.[CH2-][C@H](Cc1cccc2cc(C(=O)O)c(=O)oc12)OC.[Hg].[OH-]` was tested. Which activity, negative = inhibition did it give?
The activity, negative = inhibition was 12.4% [at 11.4 µM] (inactive).

With `CN(N=O)c1cc(O)ccc1O` as the compound, how does the activity, negative = inhibition read?
Its activity, negative = inhibition is “inactive”.

How did the activity, negative = inhibition turn out when `O=C(O)C[C@H]1NCc2cc3ccccc3nc21` was run?
The activity, negative = inhibition was -6.42% [at 11.4 µM] (inactive).

`c1ccc(N2CC3(CCNCC3)C2)cc1` was tested. Which activity, negative = inhibition did it give?
Its activity, negative = inhibition is “inactive”.

Which activity, negative = inhibition does the source give for `C[C@@]12CC[C@@H]3c4ccc(O)cc4CC[C@H]3[C@H]1CC[C@H]2O` here?
The activity, negative = inhibition was “inactive”.

Which activity, negative = inhibition does the source give for `C(=NC12CN3CN(CN(C3)C1)C2)c1cccs1` here?
Its activity, negative = inhibition is “inactive”.

For `Nc1ccc(S(=O)(=O)c2ccc(NCN3C(=O)NC(=O)C(=O)C3=O)cc2)cc1`, which AC50 is on record?
Its AC50 is 2 µM (active).

With `CC[N@+]1(C)CCC[C@@H](OC(=O)C(O)(c2ccccc2)c2ccccc2)C1` as the compound, how does the activity, negative = inhibition read?
Its activity, negative = inhibition is “inactive”.

How did the activity, negative = inhibition turn out when `c1cc(CN2CCC3(CCNCC3)CC2)ccn1` was run?
Its activity, negative = inhibition is “inactive”.

For `C[C@H](Br)C(=O)c1ccc2cc(Br)c3ccccc3c2c1`, which activity, negative = inhibition is on record?
Its activity, negative = inhibition is -23.5% [at 11.4 µM] (inactive).

For `Cc1ccc(S(=O)ON2CCC(C(=O)O)(c3ccccc3)CC2)cc1` (stereo not given), which activity, negative = inhibition is on record?
Its activity, negative = inhibition is -0.254% [at 11.4 µM] (inactive).

`CCCN(CCC)CCc1c[nH]c2ccc(C(N)=O)cc12` was tested. Which activity, negative = inhibition did it give?
The activity, negative = inhibition was “inactive”.

How did the activity, negative = inhibition turn out when `O=C1CC[C@]2(O)[C@H]3Cc4ccc(O)c5c4[C@@]2(CCN3CC2CC2)[C@@H]1O5` was run?
Its activity, negative = inhibition is “inactive”.

How did the activity, negative = inhibition turn out when `NC[C@@H](Cc1ccccc1)P(=O)(O)O` was run?
The activity, negative = inhibition was -4.81% [at 11.4 µM] (inactive).
